Reference: PubChem BioAssay (NCI)
Where “and” joins values, the source holds several entries; their conditions need not be identical. Equal entries are not always repeated. The panel holds about 79,000 compounds, 15% with a hit somewhere; the sample as a whole holds those more often. Some compounds were tested as several samples or in several runs, with calls that do not always agree. Calls of active or inactive are those of the source. Rule as the data show it: active = growth inhibition above about 70%; inactive = the rest.

Experiments:
[1] = NCI Yeast Anticancer Drug Screen. Data for the wt2 strain (AID 169);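 also: 0% = growth of vehicle-treated yeast cultures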; conditions: S. cerevisiae wt2 strain growth inhibition, stronger effect = higher value
Procedure, shortened: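 Inhibition of yeast growth was determined after compound treatment, normalised to controls receiving only vehicle.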

[2] = NCI Yeast Anticancer Drug Screen. Data for the sgs1 strain (AID 173);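 also: 0% = growth of vehicle-only control cultures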; conditions: S. cerevisiae sgs1 mutant, stronger effect = higher value
Procedure, shortened: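 Screen format: yeast with repair or checkpoint alterations, compound exposure, growth read relative to vehicle.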

[3] = NCI Yeast Anticancer Drug Screen. Data for the mlh1 rad18 strain (AID 175); conditions: S. cerevisiae mlh1 rad18 strain growth inhibition, stronger effect = higher value
Procedure, shortened: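 Vehicle-treated cultures served as the reference for growth inhibition in a yeast strain carrying DNA damage repair alterations exposed to each compound.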

[4] = NCI Yeast Anticancer Drug Screen. Data for the rad18 strain (AID 177); conditions: S. cerevisiae rad18 mutant growth inhibition, stronger effect = higher value
Procedure, shortened: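 Test articles were incubated with altered yeast defective in DNA damage repair. Results are given as inhibition of growth versus vehicle.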

[5] = NCI Yeast Anticancer Drug Screen. Data for the rad52 strain (AID 147);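 also: 0% = growth of vehicle-treated control cultures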; conditions: S. cerevisiae rad52 mutant growth inhibition, stronger effect = higher value
Procedure, shortened: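 Vehicle-treated cultures served as the reference for growth inhibition of compound-exposed yeast bearing a DNA repair mutation.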

[6] = NCI Yeast Anticancer Drug Screen. Data for the wt1 strain (AID 149);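 also: 0% = growth of vehicle-treated wt1 cultures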; conditions: S. cerevisiae wt1 strain (SPY 50644) growth inhibition, stronger effect = higher value
Procedure, shortened: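 wt1 strain grown with compound or vehicle; inhibition taken from the growth difference.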

[7] = NCI Yeast Anticancer Drug Screen. Data for the rad50EPP+ strain (AID 151);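 also: 0% = growth of vehicle-treated control cultures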; conditions: S. cerevisiae rad50 mutant strain, stronger effect = higher value
Procedure, shortened: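 In this screen, rad50EPP+ yeast were exposed to compounds. Growth inhibition was scored against vehicle-treated controls.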

[8] = NCI Yeast Anticancer Drug Screen. Data for the mgt1 strain (AID 153); conditions: S. cerevisiae mgt1 mutant growth inhibition, stronger effect = higher value
Procedure, shortened: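 mgt1 strain exposed; growth vs vehicle control recorded as inhibition.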

[9] = NCI Yeast Anticancer Drug Screen. Data for the rad50 strain (AID 155);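 also: 0% = growth of vehicle-only cultures of the same strain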; conditions: S. cerevisiae rad50 strain growth inhibition, stronger effect = higher value
Procedure, shortened: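 DNA repair mutant yeast, compound exposure, growth read-out; inhibition is taken relative to vehicle.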

[10] = NCI Yeast Anticancer Drug Screen. Data for the mec2-1 strain (AID 157); conditions: S. cerevisiae mec2-1 strain, stronger effect = higher value
Procedure, shortened: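 Vehicle-treated cultures served as reference for growth inhibition of compound-exposed mec2-1 yeast.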

[11] = NCI Yeast Anticancer Drug Screen. Data for the rad14 strain (AID 159);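 also: 0% = growth of vehicle-treated control cultures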; conditions: S. cerevisiae rad14 strain growth inhibition, stronger effect = higher value
Procedure, shortened: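 DNA repair-defective yeast, compound-exposed; % growth inhibition derived by comparison with vehicle-treated controls.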

[12] = NCI Yeast Anticancer Drug Screen. Data for the sgs1 mgt1 strain (AID 161);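 also: 0% = growth of cultures given vehicle only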; conditions: S. cerevisiae sgs1 mgt1 strain, stronger effect = higher value
Procedure, shortened: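 Mutant yeast exposed to compound; growth scored against vehicle-only wells.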

[13] = NCI Yeast Anticancer Drug Screen. Data for the CLN2oe strain (AID 163);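 also: 0% = growth of vehicle-only control cultures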; conditions: S. cerevisiae CLN2oe strain, stronger effect = higher value
Procedure, shortened: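 Inhibition relative to vehicle-treated yeast is reported. Cells: strain with genetic alteration in cell-cycle control, grown with compound.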

[14] = NCI Yeast Anticancer Drug Screen. Data for the cln2 rad14 strain (AID 165);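 also: 0% = growth equal to vehicle treated cultures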; conditions: S. cerevisiae cln2 rad14 strain, stronger effect = higher value
Procedure, shortened: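 Each compound was tested on cln2 rad14 yeast. Inhibition of growth was calculated against vehicle-exposed controls.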

[15] = NCI Yeast Anticancer Drug Screen. Data for the bub3 strain (AID 167); conditions: S. cerevisiae bub3 mutant strain, stronger effect = higher value
Procedure, shortened: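 In this screen, a yeast mutant lacking normal mitotic checkpoint function is challenged with compound. Relative growth versus vehicle gives the inhibition value.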

[16] = NCI Yeast Anticancer Drug Screen. Data for the mlh1 strain (AID 171);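 also: 0% = growth of vehicle-treated control cultures of the same strain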; conditions: S. cerevisiae mlh1 strain growth inhibition, stronger effect = higher value
Procedure, shortened: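 Vehicle-normalised growth inhibition of a repair- or checkpoint-altered yeast strain following compound treatment.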

[17] = at 5.0 µM (retest, dose inferred, filed as 0.5)
[18] = at 50.0 µM (retest, dose inferred, filed as 5.0)

Measured: growth inhibition

COc1ccc(C(=O)C(CN(C)C)CN(C)C)cc1
92% (active) and 27% (inactive): [3]; [18]
active: [1]; at 100.0 µM 79% | [2]; at 100.0 µM 78%
inactive: [1]; at 1.2 µM 12% | [1]; at 3.7 µM 1% | [1]; at 11.0 µM 4% | [1]; at 33.0 µM 36% | [2]; at 1.2 µM -7% | [2]; at 3.7 µM 29% | [2]; at 11.0 µM 26% | [2]; at 33.0 µM 32% | [3]; [17] 57% and 12% | [3]; at 50.0 µM 8.1% and 64.3% | [4]; at 1.2 µM -3% | [4]; at 3.7 µM -8% | [4]; at 11.0 µM -23% | [4]; at 33.0 µM -3% | [4]; at 100.0 µM 66%

O=P(NC1CCCCC1)(OCc1ccccc1)OCc1ccccc1
inactive: [5]; at 1.2 µM -1% | [5]; at 3.7 µM 4% | [5]; at 11.0 µM 16% | [5]; at 33.0 µM 26% | [5]; at 100.0 µM 26% | [6]; at 1.2 µM 0% | [6]; at 3.7 µM 3% | [6]; at 11.0 µM 0% | [6]; at 33.0 µM 3% | [6]; at 100.0 µM 7% | [7]; at 1.2 µM 2% | [7]; at 3.7 µM 4% | [7]; at 11.0 µM 10% | [7]; at 33.0 µM 9% | [7]; at 100.0 µM 7% | [8]; at 1.2 µM -1% | [8]; at 3.7 µM 0% | [8]; at 11.0 µM 4% | [8]; at 33.0 µM 4% | [8]; at 100.0 µM 7% | [9]; at 1.2 µM 3% | [9]; at 3.7 µM 5% | [9]; [17] 8% | [9]; at 11.0 µM 11% | [9]; at 33.0 µM 19% | [9]; [18] 14% | [9]; at 100.0 µM 26% | [10]; at 1.2 µM 1% | [10]; at 3.7 µM 1% | [10]; [17] 5% | [10]; at 11.0 µM 7% | [10]; at 33.0 µM 10% | [10]; [18] 4% | [10]; at 50.0 µM 23.6% | [10]; at 100.0 µM 11% | [11]; at 1.2 µM -1% | [11]; at 3.7 µM -2% | [11]; at 11.0 µM 4% | [11]; at 33.0 µM 6% | [11]; at 100.0 µM 13% | [12]; [17] 7% | [12]; [18] 7% | [12]; at 50.0 µM 42.3% | [13]; at 1.2 µM 7% | [13]; at 3.7 µM 2% | [13]; at 11.0 µM 10% | [13]; at 33.0 µM 12% | [13]; at 100.0 µM 17% | [14]; [17] 15% | [14]; [18] 9% | [14]; at 50.0 µM -12.7% | [15]; at 1.2 µM 0% | [15]; at 3.7 µM 4% | [15]; [17] 3% | [15]; at 11.0 µM 3% | [15]; at 33.0 µM 5% | [15]; [18] 2% | [15]; at 50.0 µM 7.8% | [15]; at 100.0 µM 2% | [1]; at 1.2 µM 1% | [1]; at 3.7 µM 2% | [1]; at 11.0 µM 2% | [1]; at 33.0 µM 4% | [1]; at 100.0 µM 8% | [16]; at 1.2 µM -7% | [16]; at 3.7 µM 0% | [16]; at 11.0 µM 2% | [16]; at 33.0 µM 4% | [16]; at 100.0 µM 7% | [3]; [17] 3% | [3]; [18] 3% | [3]; at 50.0 µM 34.8% | [4]; at 1.2 µM -1% | [4]; at 3.7 µM 3% | [4]; at 11.0 µM 13% | [4]; at 33.0 µM 26% | [4]; at 100.0 µM 28%
active: [9]; at 50.0 µM 73.3%
